Screening data deposited in PubChem by The Scripps Research Institute Molecular Screening Center.
PP5 primary: PP5 phosphatase inhibitors, primary screen, biochemical, fluorescence; AID 1987, 2009; 0.18% of 320,000 active; Serine/threonine-protein phosphatase 5 (Homo sapiens), P53041; purified PP5c, OMFP substrate fluorescence; inhibition, % at 6.7 µM;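 active = inhibition above the campaign's mean inhibition across all tested compounds plus 3 SD, cut at about 9.5% in these data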;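 also: 0% = DMSO only and 100% = 100 µM cantharidin control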
Target sequence (P53041 whole entry, looked up): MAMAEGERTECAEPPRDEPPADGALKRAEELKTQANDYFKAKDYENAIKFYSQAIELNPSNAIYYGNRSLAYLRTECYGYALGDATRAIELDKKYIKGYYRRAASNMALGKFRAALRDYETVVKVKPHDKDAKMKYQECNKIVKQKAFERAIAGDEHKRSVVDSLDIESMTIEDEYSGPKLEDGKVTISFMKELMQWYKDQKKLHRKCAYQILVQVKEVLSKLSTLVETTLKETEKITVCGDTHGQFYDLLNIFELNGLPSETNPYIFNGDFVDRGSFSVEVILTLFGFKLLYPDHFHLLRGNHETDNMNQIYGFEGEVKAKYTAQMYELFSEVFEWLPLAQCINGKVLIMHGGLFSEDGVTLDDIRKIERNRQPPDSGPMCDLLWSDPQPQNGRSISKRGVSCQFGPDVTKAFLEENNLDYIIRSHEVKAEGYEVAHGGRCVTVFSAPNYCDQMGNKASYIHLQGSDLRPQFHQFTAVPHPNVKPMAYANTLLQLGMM
pPAFAH inh: pPAFAH enzyme inhibitors, primary screen, biochemical, fluorescence polarization, human | recombinant pPAFAH, FP-rhodamine probe fluorescence polarization | inhibition, % at 3.39 µM | 1.5% of 330,000 active | AID 463082, 2010;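 active = inhibition above the mean inhibition across the screen plus 3 SD, cut at about 25% in these data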;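 also: inhibitors block binding of the rhodamine activity-based probe so polarization drops; 0% = enzyme with DMSO and 100% = wells lacking pPAFAH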
PAFAH1B2 inh: PAFAH1B2 enzyme inhibitors, primary screen, biochemical, fluorescence polarization, human; recombinant PAFAH1B2, FP-rhodamine activity probe; inhibition, % at 3.39 µM; 1.2% of 340,000 active; AID 492953, 2010;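 active = inhibition above the mean of all tested compounds plus 3 SD, cut at about 24% in these data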;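 also: 0% = enzyme with DMSO and 100% = wells lacking PAFAH1B2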
PAFAH1B3 FP inh: PAFAH1B3 enzyme inhibitors, primary screen, biochemical, fluorescence polarization, human; Platelet-activating factor acetylhydrolase IB subunit alpha1 (Homo sapiens), Q15102; recombinant PAFAH1B3, FP-rhodamine probe; inhibition, % at 3.39 µM; 0.28% of 340,000 active; AID 492972, 2010;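 active = inhibition above the screen-wide average of all tested compounds plus 3 SD, cut at about 25% in these data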;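 also: 0% = enzyme with DMSO only and 100% = wells lacking PAFAH1B3 protein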
PAFAH2 inh: PAFAH2 enzyme inhibitors, primary screen, biochemical, fluorescence polarization, human | 0.99% of 340,000 active | AID 492956, 2010 | inhibition, % at 3.39 µM | Platelet-activating factor acetylhydrolase 2, cytoplasmic (Homo sapiens), Q99487 | recombinant PAFAH2, FP-rhodamine activity probe;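 active = inhibition above the mean over all tested compounds plus 3 SD, cut at about 30% in these data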;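 also: inhibitors block probe labeling of enzyme so polarization drops; 0% = enzyme with DMSO and 100% = wells lacking PAFAH2 protein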
CTSL1 counter: Fasciola hepatica cathepsin L1 inhibitors, primary screen, counter-screen for PFM18AAP inhibitor project, biochemical, QFRET, fluorogenic peptide substrate | recombinant F. hepatica cathepsin L1, Z-Leu-Arg-MCA fluorescence | inhibition, % at 5.96 µM | 0.49% of 300,000 active;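 active = inhibition above the mean of all tested compounds plus 3 SD, set per screening campaign, cut at about 17% in these data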;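 also: 0% = plate median of test compound wells and 100% = 1 µM Z-Phe-Ala-diazomethylketone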
* marks the source's active call; other numbers are inactive results; · = no result given. An excerpt weighted towards active compounds, which were near 3% of everything screened.

SMILES | PP5 primary | pPAFAH inh | PAFAH1B2 inh | PAFAH1B3 FP inh | PAFAH2 inh | CTSL1 counter
O=C(OCc1cc(=O)n2ccsc2n1)c1ccc(OC(F)F)cc1 | · | · | 0 | -9 | -2 | ·
CCOc1ccc(NC(=O)CNc2cccc(S(=O)(=O)N3CCCCCC3)c2)cc1OCC | · | 2 | 3 | 10 | 5 | ·
O=C(CN1CCCN(Cc2ccc(F)cc2Cl)C1=O)NC1CCCCCC1 | 0 | 2 | 4 | 5 | 1 | -1
O=C(Nc1cccc(-n2cnnn2)c1)c1cccs1 | -1 | 1 | -6 | 5 | 1 | 7
CC1CCCC(NC(=O)CCS(=O)(=O)c2cc3c(cc2Cl)NC(=O)CO3)C1C (configuration not stated) | 0 | 5 | 8 | 8 | 1 | -4
O=C(COC(=O)c1ccccc1SCC(=O)N1CCCC1)NC1CCS(=O)(=O)C1 (configuration not stated) | -1 | -2 | -2 | -5 | -2 | -1
CC(CNS(=O)(=O)c1ccc2c(c1)NC(=O)CCS2)c1ccccc1 (configuration not stated) | 3 | 27* | 39* | 0 | -2 | -3
Nc1ccc2ccc(O)cc2c1 | · | · | 11 | 3 | 4 | ·
CCc1ccc(C(=O)/C=C2\Sc3ccccc3NC2=O)cc1 | 3 | 17 | 4 | 5 | 36* | -1
O=C(COC(=O)Cc1ccc(Br)cc1)NC1CCCCCC1 | -4 | 27* | 27* | 13 | 9 | -5
CCOc1ccccc1CNC(=O)CCC(=O)N1Cc2ccccc2Oc2ncccc21 | 0 | 6 | -4 | 2 | 4 | 0
CC1(C)CC2CC(C)(CN2C(=O)COC(=O)c2ccccc2C(F)(F)F)C1 (configuration not stated) | 5 | 5 | 11 | 8 | 0 | ·
O=c1[nH]n2c(=O)c3c([nH]c2c1N=Nc1cccc(C(F)(F)F)c1)CCCC3 | 1 | 28* | 30* | 16 | 24 | 9
Cc1ccc(Nc2ccc(C(=O)O)cc2N)cc1 | 3 | 28* | · | · | · | 1
Oc1c(Cl)cc(Cl)cc1C=Nc1ccc(N2CCOCC2)cc1 | 0 | 13 | 5 | 6 | -5 | -2
COc1ccc(N(CC(=O)Nc2cc(C)cc(C)c2)S(=O)(=O)c2ccccc2[N+](=O)[O-])c(OC)c1 | 0 | 2 | -1 | -5 | -6 | 0
O=C(COC(=O)c1cccc(Oc2ccccc2)c1)NCc1ccco1 | 1 | 34* | 1 | -5 | 36* | 1
Cc1c(C(=O)N2CCOCC2)sc(NC(=O)c2ccc([N+](=O)[O-])cc2)c1C#N | 0 | 5 | 2 | 6 | 5 | 0
O=C(Cn1cc[n+](CC(=O)c2ccc(Cl)cc2Cl)c1)c1ccc(Cl)cc1Cl | -2 | 33* | · | · | · | 0
COc1cc(OC)cc(C(=O)N2CCN(C3CCC(C)CC3)CC2)c1 (configuration not stated) | · | · | 8 | 6 | -1 | ·
Cc1ccccc1NC(=O)CC1S/C(=N/c2nccs2)N(C)C1=O (configuration not stated) | 2 | 3 | -4 | 3 | 3 | -2
CCN=C1S/C(=C/c2ccc(-c3ccc(F)cc3)o2)C(=O)N1CC | 2 | 2 | 0 | 2 | -3 | 18*
COc1ccc2[nH]c(C(=O)NCCN3CCOCC3)cc2c1 | -1 | -4 | 36* | 6 | 5 | 1
CCNc1nc(SC)nc(N(C#N)CC(=O)OC)n1 | 3 | 4 | 5 | 0 | 5 | 62*
CC(=O)c1c(NCc2ccccc2)nc(=O)n(-c2ccccc2)c1C | 0 | -3 | 3 | 7 | 8 | 1
SMILES | PP5 primary | pPAFAH inh | PAFAH1B2 inh | PAFAH1B3 FP inh | PAFAH2 inh | CTSL1 counter
O=C(NC(Cc1ccccc1)C(=O)O)OCC1c2ccccc2-c2ccccc21 (configuration not stated) | 0 | 7 | 27* | 10 | 3 | 3
O=C(COC(=O)c1ccc([N+](=O)[O-])s1)Nc1ccc(F)cc1 | -1 | 12 | 10 | 34* | 52* | ·
CN(CC(=O)NCC(=O)Nc1ccc(F)cc1)CC(=O)Nc1ccc(Cl)c(C(F)(F)F)c1 | · | · | 28* | 0 | 0 | ·
Cc1ccc(NC2=C/C(=N/S(=O)(=O)c3cccs3)c3ccccc3C2=O)cc1C | 2 | -2 | -3 | 10 | 1 | 19*
CCOC(=O)COc1ccccc1C(=O)c1cnn(-c2ccccc2)c1 | 3 | -10 | 3 | 4 | -3 | -1
O=c1oc2ccccc2nc1/C=C(O)/C=C/c1ccc(F)cc1 | 3 | 16 | 16 | 6 | 12 | 2
COCCCNC(=O)COC(=O)c1ccc(-c2nc3ccccc3s2)s1 | -2 | 28* | 5 | 7 | -1 | 2
Cc1ccccc1CSc1nc2c(c(=O)[nH]1)CCCC2 | 0 | 51* | · | · | · | -2
CC(C)(C)[C@H]1COC(=O)[C@@H](Cc2ccc(F)cc2)CC/C=C/C[C@@H](CC(=O)N[C@@H](CO)Cc2ccccc2)C(=O)N1 | · | 12 | 27* | -3 | -1 | ·
CCCCCCCC/C=C\CCCCCCCC(=O)O | 0 | 4 | 16 | 6 | 15 | 6
COc1ccc(NS(=O)(=O)c2cccc(C(=O)NNC(=O)c3ccc(NC(C)=O)cc3)c2)cc1 | 2 | 26* | -1 | 3 | 1 | -6
COc1ccc(S(=O)(=O)c2c(O)cc(C)c(NS(=O)(=O)c3ccccc3)c2C)cc1 | 2 | 5 | 4 | -5 | 2 | 3
CC(=O)c1ccc(NC(=S)NN2C(C)CCCC2C)cc1 (configuration not stated) | -2 | -1 | -3 | -2 | -1 | -1
CCN(CC)S(=O)(=O)c1ccc(O)c(NC(=O)COc2ccc(S(=O)(=O)N3CCOCC3)cc2)c1 | · | · | 1 | 12 | 13 | ·
Cc1ccc(C)c(S(=O)(=O)/N=C2\C=C(NS(=O)(=O)c3ccccc3)C(=O)c3ccccc32)c1 | 3 | 17 | 6 | 25 | 17 | 4
Cc1ccc(NS(=O)(=O)c2ccc(NC(=O)CSc3ccc(Cl)cc3)cc2)c(C)c1 | 0 | 33* | 18 | 9 | -7 | 4
CCOC(=O)C1CCN(C(=O)COC(=O)/C=C/c2cccc(OC)c2OC)CC1 | · | -1 | 6 | 5 | 6 | ·
Cc1ccccc1-n1c(-c2ccncc2)n[nH]c1=S | 1 | -3 | 0 | -1 | -6 | 1
O=C(N=Nc1c(O)[nH]c2ccccc12)c1ccccc1NS(=O)(=O)c1cccs1 | 5 | 9 | -4 | 3 | 11 | 3
COc1ccc(CCNC(=O)c2cc(-c3ccc(Cl)c(Cl)c3)oc2C)cc1 | 2 | 0 | -26 | -27 | -14 | 3
Cc1ccc(C(=O)c2coc3c2C(=O)C(=O)c2ccccc2-3)cc1 | 3 | 11 | 6 | 0 | 0 | -1
